Test results published in PubChem BioAssay AID1159580 (chemical genetic matrix, 2015).
“And” between values parts separate entries of the source, which are not always exact repeats. Equal entries are not always repeated. In all, about 5,500 compounds went through this assay and about 2,000 (36%) were called active. Another 18% or so got no clear call; they are omitted. No stated cut-off is given here; in the data, active means normalized growth mostly below about 0.91 (no sharp cut-off); inconclusive means no clear call, values can overlap the other calls; inactive means mostly above about 0.92. This is one part of the list.

Experiment: chemical genetic growth profiling, strain panel (AID 1159580);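 further: tested at 20 µM; growth read once vehicle control cultures reached saturation at 30 °C; 1 = growth at the plate median or of vehicle wells; lower values mean less growth of the strain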
Conditions: S. cerevisiae deletion strains, growth OD

Measured: normalized growth

O=C(c1ccccc1)c1ccc2n1CCC2C(=O)O (stereo not drawn)
inactive: locus YAL013W, strain DEP1, hits give low values 0.993 | locus YAL021C, strain ccr4, hits give low values 0.98 | locus YAL026C, strain drs2, hits give low values 0.983 | locus YAL030W, strain snc1, hits give low values 0.978 | locus YAL040C, strain CLN3, hits give low values 1.01 | locus YBL061C, strain skt5, hits give low values 1.01 | locus YBR009C, strain hhf1, hits give low values 0.991 | locus YBR021W, strain FUR4, hits give low values 0.988 | locus YBR023C, strain chs3, hits give low values 1.01 | locus YBR171W, strain sec66, hits give low values 0.994 | locus YBR229C, strain ROT2, hits give low values 1.01 | locus YBR231C, strain swc5, hits give low values 1.01 | locus YBR279W, strain paf1, hits give low values 1.01 | locus YCL011C, strain gbp2, hits give low values 0.974 | locus YCL016C, strain dcc1, hits give low values 0.995 | locus YCL029C, strain bik1, hits give low values 0.956 | locus YCL061C, strain MRC1 (second series), hits give low values 1.02 | locus YCL069W, strain vba3, hits give low values 0.979 | locus YCR088W, strain abp1, hits give low values 1.01 | locus YDL005C, strain med2, hits give low values 0.967 | locus YDL035C, strain GPR1, hits give low values 0.987 | locus YDL040C, strain nat1, hits give low values 0.997 | locus YDL074C, strain BRE1, hits give low values 1.05 | locus YDL101C, strain DUN1, hits give low values 1 | locus YDL134C, strain PPH21, hits give low values 0.988 | locus YDL185W, strain tfp1, hits give low values 0.958 | locus YDL192W, strain arf1, hits give low values 0.968 | locus YDR001C, strain nth1, hits give low values 0.968 | locus YDR069C, strain doa4, hits give low values 1.01 | locus YDR101C, strain arx1, hits give low values 1.01 | locus YDR137W, strain rgp1, hits give low values 0.945 | locus YDR150W, strain NUM1, hits give low values 0.994 and 1.01 | locus YDR159W, strain sac3, hits give low values 0.955 | locus YDR162C, strain NBP2, hits give low values 0.982 | locus YDR195W, strain ref2 0.975 | locus YDR297W, strain sur2, hits give low values 0.991 | locus YDR318W, strain mcm21, hits give low values 0.969 | locus YDR334W, strain swr1, hits give low values 0.976 | locus YDR335W, strain msn5, hits give low values 0.988 | locus YDR363W, strain ESC2, hits give low values 1.02 | locus YDR388W, hits give low values 0.981 | locus YDR392W, strain spt3, hits give low values 0.935 | locus YDR502C, strain sam2, hits give low values 0.987 | locus YEL003W, strain gim4, hits give low values 0.997 | locus YEL037C, strain rad23, hits give low values 0.984 | locus YEL061C, strain CIN8 (second series), hits give low values 0.999 | locus YEL061C, strain CIN8, hits give low values 0.994 | locus YER002W, strain NOP16, hits give low values 0.998 | locus YER015W, strain faa2, hits give low values 0.99 | locus YER016W, strain bim1, hits give low values 0.988 | locus YER110C, hits give low values 0.96 | locus YER111C, strain swi4, hits give low values 1 | locus YER155C, strain BEM2 (second series), hits give low values 1.01 | locus YER155C, strain BEM2, hits give low values 1 | locus YER167W, strain BCK2, hits give low values 0.997 | locus YFR010W, strain ubp6, hits give low values 0.981 | locus YGL078C, strain dbp3, hits give low values 0.982 | locus YGL086W, strain mad1, hits give low values 0.995 | locus YGL167C, strain pmr1, hits give low values 0.998 | locus YGL173C, strain kem1, hits give low values 1 | locus YGL227W, strain vid30, hits give low values 0.996 | locus YGL240W, strain doc1, hits give low values 1.02 | locus YGL248W, strain PDE1, hits give low values 1.01 | locus YGL253W, strain hxk2, hits give low values 0.974 | locus YGR135W, strain pre9, hits give low values 0.974 | locus YGR252W, strain gcn5, hits give low values 0.996 | locus YHR013C, strain ard1, hits give low values 0.994 | locus YHR027C, strain rpn1, hits give low values 1.01 | locus YHR030C, strain SLT2, hits give low values 0.988 and 0.999 | locus YHR079C, strain IRE1 (second series), hits give low values 0.965 | locus YHR079C, strain IRE1, hits give low values 1.02 | locus YHR094C, strain hxt1, hits give low values 0.985 | locus YHR129C, strain ARP1, hits give low values 0.991 | locus YHR142W, strain chs7, hits give low values 0.975 | locus YHR200W, strain rpn10, hits give low values 0.96 | locus YIL066C, strain RNR3, hits give low values 1 | locus YIL073C, strain SPO22, hits give low values 0.922 | locus YIL125W, strain kgd1, hits give low values 0.985 | locus YIR030C, strain dcg1, hits give low values 0.973 | locus YJL092W, strain hpr5, hits give low values 0.984 | locus YJL095W, strain BCK1 (second series), hits give low values 0.993 | locus YJL095W, strain BCK1, hits give low values 1.03 and 0.992 | locus YJL115W, strain asf1, hits give low values 0.984 | locus YJL129C, strain trk1, hits give low values 1.02 | locus YJL134W, strain LCB3, hits give low values 0.99 | locus YJL154C, strain vps35, hits give low values 0.975 | locus YJL164C, strain tpk1, hits give low values 0.965 | locus YJL166W, strain qcr8, hits give low values 1.02 | locus YJL168C, strain set2, hits give low values 0.979 | locus YJL187C, strain SWE1 (second series), hits give low values 1.01 | locus YJL187C, strain SWE1, hits give low values 0.986 | locus YJR043C, strain POL32, hits give low values 0.997 | locus YJR066W, strain TOR1, hits give low values 0.966
